A selection: hits, their analogues and other compounds. The true share with any hit is near 3.6%.
HepG2 tox = HepG2 cytotoxicity, counter-screen for TGF-b inhibitors. HepG2 CAGA-GFP viability, ATP luminescence, 18 h. Potency, µM (series often up to 46.1 µM), usual class: cytotoxic. 0.76% of 410,000 active
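CellTiter-Glo luminescence gave cytotoxicity after 18 hours at 37 degrees C. The cells were HepG2 CAGA-GFP in 1% FBS DMEM, stimulated with 500 pg/mL TGF-beta after compound addition. %Activity was normalised to no-cell wells (complete cell-killing) and DMSO (no toxicity), and curves were fitted and classified.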
Nrf2 block = Nrf2 pathway inhibition; A549 ARE-Fluc reporter, luciferase luminescence, 18-24 h; Potency, µM (series often up to 46 µM), actives largely listed as inhibitors; 2.1% of 360,000 active; also: nearly all actives have a fitted effect of over 60% in size
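Nrf2 activity is the BugLite luminescence, read 15 min after reagent at room temperature, following CellTiter-Fluor cytotoxicity readout (30 min, 37C). Compound titrations were applied for 18-24 h to 5000 A549 ARE_Fluc cells/well in 5% FBS OPTI-MEM.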
TGFb SMAD3 inh = TGF-b pathway inhibition; HepG2 CAGA-GFP TGF-b/SMAD3 reporter, GFP fluorescence, 18 h; TGF-beta stimulated, 500 pg/mL final; Potency, µM (titrated, usually from 46.1 µM), actives largely listed as inhibitors; 1.2% of 410,000 active; AID 588855; also: nearly all actives have a fitted effect of over 65% in size
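Cell-based qHTS in HEPG2 carrying a CAGA-GFP Smad reporter; compounds added before 500 pg/mL final TGF-beta, 18 h incubation at 37 degrees C, GFP fluorescence quantified per cell by imaging cytometry.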
A549 tox = counter-screen for Nrf2 inhibitors: cytotoxicity in A549 cells; AID 504648; 0.16% of 390,000 active; Potency, µM (doses to about 46 µM), usual class: inhibitors; A549 ARE-Fluc cells, CellTiter-Fluor viability, 18-24 h
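A549 ARE-Fluc cells in 5% FBS OPTI-MEM, 5000 cells/well, rested 2 h then exposed to compounds in concentration-response for 18-24 h at 37 °C. Viability by CellTiter-Fluor fluorescence (Ex 405/Em 525) after 30 min; luciferase luminescence (BugLite, 15 min, RT) read afterwards.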
Nrf2 activator = activates Nrf2 signaling; AREc32 ARE-luciferase reporter (MCF7-derived line), luminescence, 24 h; Potency, µM (series often up to 46.1 µM), hits mostly activators; 0.31% of 410,000 active; AID 624171; also: nearly all actives have a fitted effect of over 65% in size
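Reporter line AREc32 (ARE-Fluc), seeded overnight in OPTI-MEM with 5% FBS; compound pin-transferred, 24 hr at 37 deg C, 5% CO2; luminescent read-out.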
Large screens that a line does not name were inactive; ! = not confirmed by another sample. Calls follow the shape of the dose curve; as a rule, active = well fitted curve in the direction sought with a large enough effect; inconclusive = small, poorly fitted or top-dose-only effect, or another doubt; inactive = no such curve, though single readings can be large; an effect the other way counts as inactive or inconclusive.

O=C1C(NS(=O)(=O)c2cccs2)=C(N2CCOCC2)C(=O)c2ccccc21	TGFb SMAD3 inh inconclusive
CCN(CC)c1c([N+](=O)[O-])ncn1C	TGFb SMAD3 inh inconclusive
O=C(Nc1ccc(Br)cc1)c1ccc(F)c(S(=O)(=O)N2CCN(c3ccccn3)CC2)c1	Nrf2 block 23.1µM
CCC(=O)c1ccc(OCC(=O)NNC(=O)c2cc(C)oc2C)cc1	Nrf2 block inconclusive
CCC(C)(C)NC(=O)C(c1ccc(OC)cc1)N(C(=O)CCC(=O)Nc1cc(C)on1)c1cccc(F)c1 (stereo unspecified)	Nrf2 block 5.8µM, A549 tox inconclusive
O=C(Nc1ccc(S(=O)(=O)NCCc2ccccc2)cc1)c1ccncc1	Nrf2 block 21µM
COc1ccc(Cl)cc1S(=O)(=O)N1CCN=C1Cc1ccccc1	none
O=S(=O)(NCC1CCCO1)c1ccc(-c2ccc(S(=O)(=O)NCC3CCCO3)cc2)cc1 (stereo unspecified)	Nrf2 block 1.3µM, TGFb SMAD3 inh inconclusive
CC(=O)c1ccc(N2CCN(C(=O)c3ccc(Cn4c(=O)[nH]c5ccccc5c4=O)cc3)CC2)cc1	none (no result: Nrf2 block)
Cc1cccc(-n2c(-c3ccco3)nc3c(cnn3-c3ccccc3C)c2=O)c1	Nrf2 block 20.6µM, TGFb SMAD3 inh inconclusive
CC(C)=CCCC1(C)C=Cc2c(c(C)cc3c2[nH]c2cc(O)ccc23)O1 (stereo unspecified)	HepG2 tox 11.2µM, TGFb SMAD3 inh 11.2µM, A549 tox inconclusive
CC(C)[C@H](NC(=O)c1ccccc1)C(=O)N1CCc2ccccc21	none
CCC(=O)Nc1ccccc1C(=O)OC(c1ccccc1)c1ccccc1	A549 tox inconclusive
COC(=O)CCCN1C(=O)c2cccc3cccc(c23)C1=O	Nrf2 activator 13µM
Cc1cc(C(C)(C)C)oc1C(=O)N(CC(=O)NC1CCCC1)c1c(C)cccc1C	HepG2 tox 15.8µM, Nrf2 block inconclusive, TGFb SMAD3 inh inconclusive, A549 tox inconclusive
Cc1cc(N2CCOCC2)ccc1/C=C\[N+](=O)[O-]	HepG2 tox 18µM, TGFb SMAD3 inh 11µM, A549 tox inconclusive
CC(=O)c1ccc(NS(=O)(=O)c2cc(-c3cnc(C4CC4)o3)ccc2C)cc1	none
C=CCn1c(-c2ccc(S(=O)(=O)N3CCOCC3)cc2)csc1=Nc1ccccc1	Nrf2 block inconclusive
CC1(c2nnc(-c3ccc(Cl)cc3)o2)CC(c2ccc([N+](=O)[O-])cc2)=NO1 (stereo unspecified)	none
CS/C(N)=N/N=C/c1cc(Br)cc(Br)c1O	TGFb SMAD3 inh 6.31µM
O=C(Nc1ccc(NS(=O)(=O)c2ccccc2)cc1)c1ccc(Cl)cc1	none
CC(C)OC(=O)c1cccc(C(=O)Oc2ccccc2)n1	none
CC(/C=N/NC(=O)c1nnn(-c2nonc2N)c1CN1CCCCC1)=C\c1ccccc1	Nrf2 block 5.17µM, TGFb SMAD3 inh inconclusive, A549 tox inconclusive
CCOc1ccc(NC(=O)C(=O)N/N=C/c2ccccc2F)cc1	none
CC(C)(C)c1ccc(C2NC(=O)c3n[nH]c(-c4cccs4)c32)cc1 (stereo unspecified)	HepG2 tox 11µM, Nrf2 block inconclusive, TGFb SMAD3 inh inconclusive
NS(=O)(=O)c1cccc(NC(=O)c2cccc(N3C(=O)c4ccccc4C3=O)c2)c1	none
OC(CNCCNc1ncccc1C(F)(F)F)Cn1ccc2ccccc21 (stereo unspecified)	HepG2 tox 15.8µM, TGFb SMAD3 inh inconclusive
CC1(C)CC(=O)C=C(C#CC2(O)CCCCC2)C1	HepG2 tox 10µM, TGFb SMAD3 inh inconclusive, Nrf2 activator inconclusive (no result: Nrf2 block, A549 tox)
COc1ccc(-c2cc(C)no2)cc1S(=O)(=O)N1CCN(c2ccccn2)CC1	Nrf2 block 18.4µM
Cc1ccccc1-c1nc(CS(=O)(=O)CC(=O)NCCCc2ccccc2)c(C)o1	Nrf2 block 21µM, TGFb SMAD3 inh inconclusive, A549 tox inconclusive
Cc1cc(O)c(C(C)C)cc1C1(c2cc(C(C)C)c(O)cc2C)OC(=O)c2ccccc21	HepG2 tox 14µM, Nrf2 block inconclusive, TGFb SMAD3 inh 13µM, A549 tox inconclusive
CCOc1ccccc1C(=O)Nc1cc2c(cc1N1CCCCC1)n(C)c(=O)n2C	Nrf2 block 23µM, A549 tox inconclusive
Cc1ccc(OCC(=O)Nc2ccc(NC(=O)c3ccccc3)cc2)cc1C	none
Cc1cc(C)c2cccnc2c1O	TGFb SMAD3 inh 3.2µM (no result: Nrf2 block, A549 tox, Nrf2 activator)
CCOC(=O)N1CCC(n2c(SCC(=O)NCc3ccccc3)nc3ccccc3c2=O)CC1	none
Cc1noc(C)c1S(=O)(=O)Nc1ccccc1Oc1ccccc1	none
O=C(NCCCN1CCN(c2ccc(F)cc2)CC1)c1cc2c(s1)-c1ccccc1OC2	Nrf2 block inconclusive, TGFb SMAD3 inh inconclusive
CCc1nc2c(OCCC3CCCCC3)cccn2c1N(C)C(=O)C1CC1	none (no result: Nrf2 block, A549 tox)
CC(C)Cc1ccc(S(=O)(=O)N2CCN(Cc3noc(CCC(=O)N4CCCCC4)n3)CC2)cc1	TGFb SMAD3 inh 11.2µM
COc1ccc(CCNc2oc(COc3ccc(Br)cc3)nc2C#N)cc1OC	Nrf2 block inconclusive, TGFb SMAD3 inh inconclusive
Cc1ccc(SCc2ccc(C(=O)Nc3cccnc3)cc2)cc1	none
CC(=O)c1ccc(N2C(=O)N(Cc3ccc(F)cc3)c3ccccc3S2(=O)=O)cc1	none (no result: Nrf2 block)
Cn1nnnc1Sc1ncnc2scc(-c3ccsc3)c12	Nrf2 block inconclusive, TGFb SMAD3 inh 13µM, A549 tox inconclusive, Nrf2 activator inconclusive
Cc1cc(C(=O)CSc2ncnc3ccccc23)c(C)n1C1CC1	none
C=C(C)n1c(=O)n(Cc2ccc(C)cc2)c2ccccc21	Nrf2 block 16.4µM
CCN(CCO)c1ccc(N=Nc2cc(C)[nH]n2)cc1	Nrf2 block inconclusive, A549 tox 9.2µM
CS(=O)(=O)c1ccc(-c2cccc(NC(=O)c3ccc4c(c3)OCO4)c2)nn1	none (no result: Nrf2 block, A549 tox)
Cc1c(Cl)cccc1NC(=O)CNC(=O)c1ccc2c(c1)OCCO2	none
CN(C)c1ccc(N=Nc2nc3ccccc3n2C)cc1	TGFb SMAD3 inh inconclusive
CCN(CC)C(=O)c1ccc(Nc2nnc(-c3ccc(C)c(S(=O)(=O)NC)c3)c3ccccc23)cc1	Nrf2 block inconclusive, TGFb SMAD3 inh 11µM
CN1/C(=C\C=C2/SC(=S)NC2=O)C(C)(C)c2ccccc21	Nrf2 block inconclusive, A549 tox 15µM
Cc1cc2oc(=O)cc(CSc3nnc(C)n3N)c2cc1C(C)C	none (no result: Nrf2 block)
O=C(c1cccc(Cl)c1)N1CCN(c2ccc3c(c2)C2CC3CCN2C(=O)OCc2ccccc2)CC1 (stereo unspecified)	TGFb SMAD3 inh 11.2µM (no result: Nrf2 block, A549 tox)
CCCNS(=O)(=O)c1cccc(C(=O)NC2CCCc3ccccc32)c1 (stereo unspecified)	Nrf2 block 16µM, A549 tox inconclusive
Cn1c(NC(=O)/C=C/c2c(F)cccc2Cl)cc(=O)n(C)c1=O	Nrf2 activator inconclusive
CN(CC1CCCO1)S(=O)(=O)c1ccc(C(=O)Nc2nc(-c3ccccn3)cs2)cc1 (stereo unspecified)	Nrf2 block 5.2µM, TGFb SMAD3 inh inconclusive, A549 tox inconclusive
